Compound activity from PubChem BioAssay.
An excerpt weighted towards active compounds, which were near 1.6% of everything screened.
KCNQ2 block: rat KCNQ2 potassium channel inhibitors, primary screen, cell-based, CHO-K1, FluxOR thallium flux, B-score | Potassium voltage-gated channel subfamily KQT member 2 (Rattus norvegicus), O88943 | 20 min; active compounds read low | B-score at 10 µM | actives 1.1% (n = 310,000) | AID 2156, 2009;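 active means fluorescence ratio B-score at most minus 3 library SDs, with starting brightness B-score within 2 library SDs, cut at about -5.5 in these data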
Target sequence (O88943 whole entry, looked up): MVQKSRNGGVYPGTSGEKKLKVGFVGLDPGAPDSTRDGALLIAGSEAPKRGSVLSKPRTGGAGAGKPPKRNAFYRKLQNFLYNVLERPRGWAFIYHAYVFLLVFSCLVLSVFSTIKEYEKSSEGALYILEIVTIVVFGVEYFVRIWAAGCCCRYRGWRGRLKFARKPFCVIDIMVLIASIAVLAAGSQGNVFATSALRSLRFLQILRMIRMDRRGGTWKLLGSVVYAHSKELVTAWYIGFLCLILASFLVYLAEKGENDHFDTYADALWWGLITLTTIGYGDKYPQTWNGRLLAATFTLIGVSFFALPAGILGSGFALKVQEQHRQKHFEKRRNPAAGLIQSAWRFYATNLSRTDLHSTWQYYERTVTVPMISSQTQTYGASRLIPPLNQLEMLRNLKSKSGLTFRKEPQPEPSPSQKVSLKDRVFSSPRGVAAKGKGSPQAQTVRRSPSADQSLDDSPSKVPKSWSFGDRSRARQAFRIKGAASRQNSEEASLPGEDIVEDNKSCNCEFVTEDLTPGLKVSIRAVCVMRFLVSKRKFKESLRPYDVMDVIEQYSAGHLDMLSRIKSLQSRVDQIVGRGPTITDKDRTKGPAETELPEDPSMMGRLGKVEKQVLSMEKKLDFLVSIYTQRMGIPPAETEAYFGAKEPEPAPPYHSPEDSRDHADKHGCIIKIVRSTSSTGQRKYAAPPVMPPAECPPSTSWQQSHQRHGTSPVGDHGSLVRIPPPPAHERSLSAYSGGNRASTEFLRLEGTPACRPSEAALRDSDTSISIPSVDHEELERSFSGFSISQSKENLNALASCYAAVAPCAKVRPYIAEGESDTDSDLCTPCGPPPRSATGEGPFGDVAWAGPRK
KCNQ2 enhance: potentiators of rat KCNQ2 potassium channel; CHO-K1 KCNQ2, FluxOR thallium flux fluorescence; active compounds read high; B-score at 10 µM; Potassium voltage-gated channel subfamily KQT member 2 (Rattus norvegicus), O88943; actives 0.54% (n = 310,000);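 active means fluorescence ratio B-score at least 3 SD of library B-scores, with initial fluorescence B-score within 3 of them, cut at about 5.3 in these data; same plate scores as AID 2156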;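 further: B-score of peak minus minimum over baseline fluorescence ratio after K+ and Tl+ stimulus; positive B-score means potentiation of KCNQ2 with more thallium influx and brighter signal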
A number is an active result; . = inactive; / = no result shown.

SMILES | KCNQ2 block | KCNQ2 enhance
O=C(Nc1cccc(-n2cccn2)c1)C1CCCN(Cc2cc3ccccc3[nH]2)C1 (configuration not stated) | -8.2 | .
Cc1ccc(SCCNC(=S)Nc2ccc(C)cc2C)cc1 | . | 7
O=C(Nc1ccccc1)NC1CCCCCCC1 | . | .
Nc1ncc(-n2cncn2)c(-c2ccccc2)n1 | . | /
Cc1ccc(CC(=O)NC(C)CCc2ccccc2)cc1 (configuration not stated) | . | /
O=C(NCCc1ccccc1)c1ccc2nc(-c3ccco3)c(-c3ccco3)nc2c1 | . | .
COc1cc(NC(=S)NCCc2ccccc2)c(OC)cc1NC(=O)C(C)C | -5.8 | .
Cc1cc(C)cc(NC(=O)CSc2nc3ccncc3[nH]2)c1 | . | .
COc1ccc(C(=O)/C=C/c2cccs2)c(OC(=O)N2CCOCC2)c1 | . | .
O=C(/C=C/c1cccs1)c1ccc([N+](=O)[O-])cc1 | . | /
CCn1nccc1C(=O)NC1=C(C#N)CCC1 | . | /
CCN(CC)S(=O)(=O)c1ccc2c(c1)oc(=O)n2CC(=O)N(C)C1CCCCC1 | . | /
CCn1c(C)c(C)c2cc(C(=O)N3CCCC3)ccc21 | . | .
COc1ccc([C@@H]2C[C@H]3CN(c4ccccc4)C(=O)[C@]34CCCN24)c(OC)c1OC | . | /
Cc1nn(-c2nnc(C)c(=O)[nH]2)c(C)c1SCC(=O)Nc1ccc(F)cc1 | . | .
Cc1cc(C)cc(NC(=S)/C(=C(\[O-])c2ccc(Cl)s2)[n+]2cccc(C)c2)c1 | -6.04 | .
O=C1c2ccsc2SCCN1Cc1c(Cl)cccc1Cl | -6.7 | .
CCN(CC(=O)Nc1ccc(NC(C)=O)cc1)C(=O)/C=C/c1ccc2c(c1)OCO2 | . | /
COc1ccc(-c2cn(-c3ccc(OC)cc3)c3[n+]2-c2ccccc2CC3)cc1 | . | /
COc1cccc(C(=O)NCC2(c3ccccc3)CCCC2)c1OC | -5.9 | .
Cn1c(C(=O)Nc2ccc3c(c2)OCCO3)cc2sccc21 | . | /
CN(CCOc1ccccc1)CC(=O)Nc1cccc(Br)c1 | -6.3 | .
C(=N\Nc1nc2ccccc2[nH]1)/c1cccc2nccnc12 | . | /
Cc1cc(C)n(CCOC(=O)c2sc3ccccc3c2Cl)n1 | -10.1 | .
N#CC(C#N)=Cc1ccc(OCC(=O)N2CCOCC2)cc1 | . | /
SMILES | KCNQ2 block | KCNQ2 enhance
Cc1cc(C)c2c(=O)n(CC(=O)NCCCN3CCN(c4ccccc4F)CC3)sc2n1 | -9.9 | .
Cc1cccc(NC(=O)c2ccc(S(=O)(=O)C(F)F)cc2)c1C | . | .
COc1ccc(C(=O)NCc2nnc(SCC(=O)NCc3ccco3)o2)cc1 | . | /
O=C(c1cn(-c2ccccc2)nc1-c1ccccc1)n1nnc2ccccc21 | . | /
CN(Cc1ccccc1)C(=O)COc1ccc(Br)cc1Cl | . | /
CCOC(=O)C1=C(C)n2c(s/c(=C/c3cccc([N+](=O)[O-])c3)c2=O)=NC1c1ccc(O)c(OC)c1 (configuration not stated) | -6.12 | .
O=C(CCCC(=O)OCC(Cl)=C(Cl)Cl)Nc1ccc(F)cc1 | . | 9.2
COCCn1c(SCCCc2ccccc2)nc2c1c(=O)[nH]c(=O)n2C | . | .
O=C(Nc1ccc(F)c(F)c1)c1cnc(-c2ccccc2)nc1-c1ccccc1 | -5.6 | .
Cc1cc(C)cc(OCC(=O)NN2Cc3ccccc3C2=N)c1 | . | .
COc1ccc(-n2nc(C(=O)NCC(=O)N3CCN(c4ccccn4)CC3)c3ccccc3c2=O)cc1OC | . | /
O/N=C/c1ccc2ccccc2n1 | . | /
COc1cc(OC)cc(C(=O)Nc2nc(CC(=O)NCc3ccc(F)cc3)cs2)c1 | . | /
CC(C)c1nc(SCC(=O)N2CCOCC2)c2c(=O)n(C)c(=O)n(C)c2n1 | . | .
COC(=O)c1cc(NC(C)=O)ccc1N1CCOCC1 | . | .
Cc1cc(C(=O)Nc2ccc(F)cc2F)on1 | . | .
O=[N+]([O-])c1cc(O)c2ncccc2c1 | . | 10.1
CCC(=O)N1CCN(c2cc(C)ccc2C)CC1 | . | /
O=C(c1ccc2c(=O)n(Cc3ccco3)c(=S)[nH]c2c1)N1CCN(Cc2ccccc2)CC1 | . | /
Cn1cc(CC(=O)NC2CCCCC2)c2ccccc21 | . | 5.4
CCOc1ccc(/C=C2/SC(=O)NC2=S)cc1 | . | 26
COC(=O)C1(C)NC(c2ccccc2C)C2C(=O)N(c3ccccc3)C(=O)C21 (configuration not stated) | . | .
O=C(COc1ccc([N+](=O)[O-])cc1)N(Cc1ccccc1)Cc1ccccc1 | -5.8 | .
N#C/C(=C/c1ccc(N2CCCCCC2)o1)c1ccc(F)cc1 | -7 | .
COc1cc2c(cc1NC(=O)/C=C/c1ccc([N+](=O)[O-])cc1)oc1ccccc12 | . | 5.6
SMILES | KCNQ2 block | KCNQ2 enhance
Cc1ccc(N=C2CCCCCN2C)c(C#N)c1 | . | /
COc1ccc(OC)c(NC(=O)c2c3c(nc4ccccc24)CCC3)c1 | -6.09 | .
Cc1cccc(NC(=O)c2cccc(S(=O)(=O)NCc3ccccc3)c2)n1 | . | /
COC(=O)COc1ccc(Oc2nc(SC)nc(N(C)C)n2)nn1 | . | .
CC(=O)[C@@]1(O)CC[C@H]2[C@@H]3CCC4=CC(=O)CC[C@]4(C)[C@H]3CC[C@@]21C | . | .
Cc1nn(-c2ccccc2)c(Cl)c1/C=N/NC(=O)OC(C)(C)C | . | /
COC(=O)CSc1nnc(CNc2ccc(Cl)cc2)n1Cc1ccccc1 | . | /
Cc1ccc(NC(=O)CN(Cc2ccco2)Cc2ccccc2O)cc1C | -5.8 | .
CC(=O)C1=C(C)NC(SCC(=O)c2ccc(F)cc2)=C(C#N)C1c1ccco1 (configuration not stated) | . | .
CCn1c(C)c(C)c2cc(C(=O)N3CCc4ccccc4C3)ccc21 | -6.04 | .
COCCNC(=O)Cc1cn(C)c2ccccc12 | . | .
Cc1ccccc1OCC(=O)Nc1ccc(S(=O)(=O)N2CCCC2)cc1 | . | /
COc1ccc(C(=O)Nc2nc(-c3cccs3)cs2)cc1 | . | .
CCN1CCN(C(=O)c2ccc3c(c2)c(C)c(C)n3Cc2ccccc2)CC1 | . | /
Cc1cc(C)nc(NC(=O)c2cc(-c3ccc(C)s3)nc3ccccc23)c1 | . | /
O=C(NC(=S)NC1CCCC1)c1ccccc1Br | . | .
CCc1ccc2c(c1)c1nnc(NN)nc1n2C | . | /
Cc1ccc(C)c(N2CCN(C(=O)Cn3cccc3)CC2)c1 | . | .
COc1ccccc1-c1cc(C(=O)NC2CCN(C)CC2)c2ccc(Cl)c(C)c2n1 | -5.75 | .
Cc1cc(C)n(-c2nc3ccccc3nc2N2CCN(S(=O)(=O)c3ccc4ccccc4c3)CC2)n1 | -5.89 | .
CCC(=O)N1CCc2cc(S(=O)(=O)NCCC(=O)N3CCN(c4cccc(OC)c4)CC3)ccc21 | . | .
O=C(O)Cc1ccc(C(=O)c2ccc(Cl)cc2Cl)s1 | . | .
COc1ccccc1C(=O)NC(CCSC)C(=O)OC(C)C(N)=O (configuration not stated) | . | .
COc1cc(/C=C2/C(=O)NN(c3ccc(C)c(Cl)c3)C2=O)cc([N+](=O)[O-])c1O | . | /
